Among the data in the OligoGym collection are sensor-assay potency score (higher = more potent) values, retold here.
Further: reference of the scale not given here.

The first assay concerns the target NELL2. The assay is described as follows: pooled miR-30 sensor sort-seq; sequence = guide strand. Conditions: shRNA.
As to TTGTGATACACTCATCATGTTC, the sensor-assay potency score (higher = more potent) was -1.15.
The same measure, in the same setting: the result for TAACCTTTACAAACTTTGCAAC reads -0.975; that for TGTCACATTGAACAAAACCATC, -1.67; that for TAAAATATCCTGTAGCTCCATG, -0.475.
Still for that read-out and setting: the figure for TTATTTCTCTGTCCTAGCCAAA is -1.55; for TCGACAGCTACAAACAGCCCTG it is -0.27; for TTTCACAATAGCACTGATCCAA it is 0.272.
Same read-out and setting: the result for TTACAAACTTTGCAACAGCTGT reads -0.672.
In turn, TTGCATGTCGTTCCATTCCCTG had a sensor-assay potency score (higher = more potent) of -1.03.
Still for that read-out and setting: the result for TAAGACGTCAATCTGTAGGGAA reads 0.711; that for TAGAGTTTCACACTGGATGGTT, 0.431.

Another assay concerns the target NETO2. The description is as above. The settings on record: shRNA.
The sequence TAATCCACATGAATCTCCCTGT showed a sensor-assay potency score (higher = more potent) of 0.411.
Sequence TTGATAATCTAGGAACCTCAAA showed a sensor-assay potency score (higher = more potent) of -1.24.
TTGTTTTCTCCTCTTGTTCTAC had a sensor-assay potency score (higher = more potent) of -0.539.
For TAACAACACTTTGAGGACCGAG, the sensor-assay potency score (higher = more potent) was -0.0442.
Consider TTTCAATAGAACTGCTTCCATC, for which the sensor-assay potency score (higher = more potent) is -1.24.
TTCTTTGACGTGGAGCAGCTTC gave a sensor-assay potency score (higher = more potent) of -0.587.
Sequence TAAATGAATATTTTGCTCGAAA registered a sensor-assay potency score (higher = more potent) of -0.895.
The sequence TTGCTCGAAATCCCAGTCCTTC showed a sensor-assay potency score (higher = more potent) of -0.463.
Still for that read-out and setting: the figure for TTAACATATATAGACTGCCTGA is -0.881; for TTAATCCACATGAATCTCCCTG it is 0.06.
TTGACGTGGAGCAGCTTCCAAA displayed a sensor-assay potency score (higher = more potent) of -1.08.
Sequence TTATTAACAACACTTTGAGGAC came in with a sensor-assay potency score (higher = more potent) of -0.45.
